Screens (PubChem BioAssay)
KCNH2 3.1 inh: KCNH2 3.1 (human) potassium channel inhibition; U2OS KCNH2 3.1, thallium flux FluxOr; hits give low values; activity change, % (tested at about 1.8 µM); 340,000 tested, 0.95% active; AID 720553;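 active = maximum activity change below -70%; inconclusive = maximum activity change from -70% to -50%; inactive = maximum activity change above -50%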;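 note: thallium influx rate constant from kinetic fluorescence after stimulation buffer; % is set by controls: 0 for no effect and ±100 for the full control effect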
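FluxOr-based Tl+ influx in U2OS cells transduced with KCNH2 3.1 virus; rate constants normalized to DMSO controls.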
ALOX12 inh: blocks human arachidonate 12S-lipoxygenase | P18054 | purified 12hLO, xylenol orange hydroperoxide absorbance | Potency, µM (doses to about 108 µM), for inactives: top-dose activity change, negative = inhibition, actives largely listed as inhibitors | 580,000 tested, 1.1% active | AID 1671190; note: potency is the fitted concentration of half-maximal effect; % is set by controls: 0 for no effect and ±100 for the full control effect
Target sequence (P18054 whole entry, looked up): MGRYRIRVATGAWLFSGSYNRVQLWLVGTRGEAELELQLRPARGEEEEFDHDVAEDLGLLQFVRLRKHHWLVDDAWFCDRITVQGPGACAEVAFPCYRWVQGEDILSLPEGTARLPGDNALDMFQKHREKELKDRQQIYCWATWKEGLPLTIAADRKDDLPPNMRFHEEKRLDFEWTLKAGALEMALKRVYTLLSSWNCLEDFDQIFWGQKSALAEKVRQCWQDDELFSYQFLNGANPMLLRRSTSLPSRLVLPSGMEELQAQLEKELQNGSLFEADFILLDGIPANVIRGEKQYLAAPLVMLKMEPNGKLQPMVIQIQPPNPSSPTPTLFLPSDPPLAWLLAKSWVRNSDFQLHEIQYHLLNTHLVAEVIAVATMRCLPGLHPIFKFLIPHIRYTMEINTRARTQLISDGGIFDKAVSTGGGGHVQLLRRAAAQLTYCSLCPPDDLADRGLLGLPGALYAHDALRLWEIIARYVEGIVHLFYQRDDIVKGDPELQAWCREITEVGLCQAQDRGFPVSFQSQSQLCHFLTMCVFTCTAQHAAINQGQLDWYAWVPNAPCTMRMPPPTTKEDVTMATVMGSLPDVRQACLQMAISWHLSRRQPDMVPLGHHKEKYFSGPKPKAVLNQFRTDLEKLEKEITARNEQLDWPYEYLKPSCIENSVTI
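Hydroperoxide product was detected by ferrous iron/xylenol orange as the 573 to 405 nm absorbance ratio. Arachidonic acid at 40 uM (final) was turned over for 30 min at room temperature by 150 nM human 12hLO, pH 7.0 Hepes buffer, after 15 min compound preincubation.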
AT treatment: potential ataxia-telangiectasia treatments restoring KAP-1 phosphorylation. F2112 A-T fibroblasts, KAP-1 phosphorylation AlphaLISA; neocarzinostatin DNA damage 30 min before lysis. Potency, µM (series often up to 57.5 µM), inactives show top-dose activation, actives largely listed as activators. 320,000 tested, 0.19% active. AID 485349; note: potency is the fitted concentration of half-maximal effect; % of control where 0% means no effect; nearly all actives have a fitted effect of over 45% in size
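hTERT-immortalized A-T patient fibroblasts (F2112), 500 cells/well in OPTI-MEM, 1% FBS, got compounds for 60 min, then NCS for 30 min at 37C. Lysates were then assayed for phospho-KAP-1 by AlphaLISA (anti-pKAP1 donor, anti-KAP1 acceptor beads), 6 hr at 25C.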
hERG WT inh: blocks the wildtype human KCNH2 potassium channel | Q12809 | U2OS, BacMam KCNH2, thallium flux FluxOr; hits give low values | activity change, % at 1.84 µM | 340,000 tested, 0.37% active;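 active = maximum activity change below -70%; inconclusive = maximum activity change between -70% and -50%; inactive = maximum activity change above -50%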; note: % is set by controls: 0 for no effect and ±100 for the full control effect
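U2OS cells were transduced with wild-type KCNH2 virus (2.03 x 10^8 / mL) for 4 h at room temperature, then cultured overnight at 37 C. Thallium flux was read with FluxOr dye. Rate constants were normalized to DMSO controls.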
Starred values were filed as active, the others as inactive; ? = inconclusive; · = no result given; [ ] = remark or other dose. Most compounds without a hit are left out; they make up all but 1.8% or so of the library. Unless noted, calls come from the whole dose curve; as a rule, active = well fitted curve in the direction sought with a large enough effect; inconclusive = small, poorly fitted or top-dose-only effect, or another doubt; inactive = no such curve, though single readings can be large; an effect the other way counts as inactive or inconclusive.

SMILES | KCNH2 3.1 inh | ALOX12 inh | AT treatment | hERG WT inh
CC(C)(C)c1cc(Sc2c(Cl)c(Cl)nc(Cl)c2Cl)cc(C(C)(C)C)c1O | · | 17.6% | · | ·
COc1cc(-c2nn3c(C4CCCCC4)nnc3s2)cc(OC)c1OC | -10.0 | 25.1µM* | 2.0% | -8.2
CCc1cccc(C)c1NC(=O)CCn1c(=O)n(CC)c2ccccc21 | · | -9.0% | · | ·
COc1ccc(OC)c2[nH]c(C(=O)N[C@@H](C)C(=O)N3CCN(Cc4ccccc4)CC3)cc12 | · | 2.3% | · | ·
C[S+](=O)([O-])N1CCCN(c2nc3ncccc3o2)CC1 | · | 15.0%[176 µM] | · | ·
Cc1ccc(C(=O)N/C(=C\c2ccc([N+](=O)[O-])cc2)C(=O)NCCc2ccccc2)cc1 | -95.8* | -42.9% | 3.5% | -20.2
CC(=O)Nc1sc2c(c1C(=O)N1CCOCC1)CCCCC2 | 2.9 | 0.0% | -7.7% | 2.7
O=C(C1CCCO1)N1CCN(Cc2coc(-c3ccc(F)cc3)n2)CC1 (stereo unspecified) | · | -11.1% | · | ·
CCCCCCC(=O)N(O)C1CC(=O)N(c2ccc(Cl)cc2)C1=O (stereo unspecified) | -18.4 | 1.26µM* | 2.2% | -2.6
CC(C)C(NC(=O)COc1ccc2ccccc2c1)C(=O)N/N=C/C=C/c1ccccc1 (stereo unspecified) | 2.3 | 8.91µM* | 1.5% | -16.8
O=C(CCc1ccccc1)NNC(=O)Nc1cccc(Cl)c1 | -0.3 | 472.5% | 6.9% | 7.2
Cc1nn(C)c(C)c1NC(=O)CCl | 3.5 | 14.1µM* | -3.9% | 1.5
CCCC[n+]1c2ccccc2cc2ccccc21 | 10.8 | 8.91µM* | ? | 6.0
O=C1NCc2ccccc2CC12CCN(Cc1ccc(O)cc1)C2 (stereo unspecified) | · | 1.6% | · | ·
O=S(=O)(Nc1ncn[nH]1)c1ccc(Cl)cc1 | -85.0* | ? | 26.1% | -19.3
Cc1ccc(C(C)C)c(OCC(O)CN2CCc3ccccc3C2)c1 (stereo unspecified) | 0.6 | -44.5% | -16.3% | -112.9*
Cc1cc(C)n(CC(=O)O)n1 | -182.5* | -8.4% | · | -6.9
O=C1C=CC(=O)N1N(c1ccccc1)c1ccccc1 | 3.2 | 35.5µM* | ? | 1.8
Cc1cc(OCc2nnc(SC(=O)C3CC3)n2C)cc(C)c1Cl | · | 7.2% | · | ·
CNC(=O)c1ccc(NC(=O)CC2C=CCC2)cc1 (stereo unspecified) | · | -54.0% | · | ·
Clc1ccc(-c2nnc(CSc3nnc(-c4cccs4)n3Cc3ccccc3)o2)cc1 | -85.9* | -12.1% | -8.2% | -125.4*
CCCCc1cc(=O)oc2cc(OC(C)C(=O)NCc3ccncc3)ccc12 (stereo unspecified) | · | -4.7% | · | ·
COc1ccc(CN(C)CC(O)COC(c2ccccc2)c2ccccc2)c(OC)c1OC (stereo unspecified) | -86.4* | ? | 6.3% | ?
OCCN1CCN(c2nc(NCc3ccco3)c3ccccc3n2)CC1 | -19.3 | ? | -9.6% | 17.7
S=C(NN=C(c1ccccc1)c1ccccn1)N(Cc1ccccn1)Cc1ccccn1 | 6.8 | 44.7µM* | · | -5.7
SMILES | KCNH2 3.1 inh | ALOX12 inh | AT treatment | hERG WT inh
CC(=O)c1cccc(CN2CCC(C(=O)Nc3ccc(-c4cccc(C)c4)cc3)CC2)c1 | -101.0* | ? | -8.0% | -12.7
S=C1NC2(CCCCC2)NN1c1ccccc1 | -22.3 | ? | -1.8% | -3.5
c1ccc(-c2nc3nonc3c3nc4ccccc4n23)cc1 | -79.8* | 5.3%[57.4 µM] | 5.9% | 5.3
O=C(NNC(=S)NC(=O)c1ccc(F)cc1)c1ccc(Cl)cc1 | · | 17.8µM* | · | ·
COc1ccc(C(=O)NCc2nnc(SCC(=O)NC3CCCCC3)n2C)cc1 | 3.9 | 39.8µM* | -4.9% | -2.0
O=C(COc1ccc(-c2ccccc2)cc1)N1CCN(S(=O)(=O)Cc2ccccc2)CC1 | -74.8* | -20.9% | 6.5% | -3.4
Cc1coc2cc3o/c(=N/O)c4c(c3cc12)CCCC4 | · | -17.0% | · | ·
CC(C(=O)N1CCn2nc(Cc3ccccc3)cc2C1)c1ccc(O)cc1 (stereo unspecified) | · | 18.9% | · | ·
Clc1cccc(Nc2cc3c(cn2)CN(Cc2cccnc2)CCN3)c1 | · | 20.0%[176 µM] | · | ·
Cc1ccccc1CN(C)C1CCN(C)CC1 | -6.9 | -9.7% | 0.8% | 10.9
CCC(C)NC(=O)C(C)NC(=O)NCc1ccc(C(F)(F)F)cc1 (stereo unspecified) | · | 5.6% | · | ·
N#Cc1ccccc1OCC(=O)NC(=O)NC1CCCC1 | · | -16.6% | · | ·
O=C(NCCc1csc(-c2cccnc2)n1)c1c(F)cccc1F | -0.7 | 7.1% | 39.8µM* | 8.5
Cc1ccc(C(=O)NCc2nnc3cc(-c4nc(C5CC5)no4)ccn23)cc1F | · | -5.5% | · | ·
O=C1NCc2ccccc2CC12CCN(Cc1ccnc3ccccc13)C2 (stereo unspecified) | · | 10.2%[6.33 µM] | · | ·
COc1ccc(-c2nc3n(c2C)CCC3)cc1 | 4.7 | ? | 25.1µM* | -4.4
[N-]=C=C1C(=S)NC(=O)[C@H]([n+]2ccccc2)[C@H]1c1ccc(Cl)cc1 | 3.2 | 10µM* | 2.3% | 0.8
CN(Cc1ccc(-c2ccc(Cl)cc2)o1)C(=O)CSc1nnc(C2CC2)n1Cc1ccco1 | · | 15.8µM* | · | ·
COc1ccc(C(=O)NC2CCN(c3cc(-c4ccccc4)[nH]n3)C2)c(OC)c1 (stereo unspecified) | · | 42.8% | · | ·
CC1(C)CC(N2CCCC2)=CC(=[N+]2CCCC2)C1 | 5.6 | 39.8µM* | 8.4% | -0.9
C=C(C)COc1ccc(Cl)cc1C(N)=O | · | 24.8% | · | ·
O=S(=O)(c1ccccc1)c1nc(Nc2cccc(O)c2)sc1Cl | 21.7 | 35.5µM* | 4.8% | -1.0
CC(=O)Nc1cc(-c2ccc(CO)cc2)cn2c(-c3ccc(F)cc3)cnc12 | · | 44.7µM* | · | ·
Cc1ccc(Cn2cccc(NS(C)(=O)=O)c2=O)cc1 | -12.3 | 7.08µM* | -14.4% | -12.0
Cc1ccc(S(=O)(=O)N2CCN(C(=O)COC(=O)CCOc3cc(C)ccc3C)CC2)cc1 | -12.9 | ? | 6.8% | -1.8
SMILES | KCNH2 3.1 inh | ALOX12 inh | AT treatment | hERG WT inh
COc1ccc(Cn2c(SCc3cccc(OC)c3)nc3ccncc32)cc1 | · | 1.6% | · | ·
O=C(NC(=S)Nc1ccc2c(c1)OCCO2)c1cccc2ccccc12 | -40.2 | 15.8µM* | -2.7% | -3.5
CCCCC(=O)Nc1ccc(-c2cn3ccc(C)nc3n2)cc1 | · | 1.6% | · | ·
CC1CCCC(C)N1CCCNC(=O)c1ccc2nc(N3CCCCC3)sc2c1 (stereo unspecified) | -13.5 | 2.3% | -8.4% | -158.1*
O=C(CN1CCCC1c1cccs1)C12CC3CC(CC(C3)C1)C2 (stereo unspecified) | · | 6.31µM* | · | ·
COc1ccccc1CNC(=O)CCC(=O)Nc1nnc(C)s1 | -3.9 | 0.0% | -1.6% | -297.7*
CC1CC(C)CN(CCCCOc2ccc([N+](=O)[O-])cc2)C1 (stereo unspecified) | -98.8* | ? | -0.5% | ?
